Several values for one entry are separate records, joined by “and”; a condition that tells them apart may be missing. Identical values can stand only once. Results filed as inconclusive are left out. Entries that show only a call come without a potency. Activity calls are given as the source filed them. The call rests on the fitted dose curve; in most records, active means well fitted curve in the direction sought with a large enough effect; inconclusive means small, poorly fitted or top-dose-only effect, or another doubt; inactive means no such curve, though single readings can be large; an effect the other way counts as inactive or inconclusive.
Key:
[1] = target: Lysine-specific demethylase 5B (Homo sapiens) (UniProt Q9UGL1); assay: Optimization screen for KDM5B Histone Demethylases FDH coupled qHTS against the LOPAC library (AID 1347166)
Procedure, shortened: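 KDM5BDeltaAP (200nM final) preincubated 10 min with compound, then 12.5uM H3K4Me3, 25uM a-ketoglutarate, ascorbate, Fe(II), NAD+ and FDH added; 50mM HEPES pH 7.5, 0.01% Tween-20. NADH fluorescence (340/450 nm) change over 30 min, room temperature.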

[2] = Confirmatory screen NINDS Rhodamine qHTS for Zika virus inhibitors (AID 1347161); further: potency means the concentration at half of the fitted maximal effect; nearly all actives have a fitted effect of over 60% in size
Procedure, shortened: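 Purified linked NS2B-NS3 protease (NS2B hydrophilic domain joined to NS3 protease by flexible linker), 25 nM in 10 mM Tris-HCl pH 8.0, 0.01% Tween 20. Compounds titrated, 15 min preincubation at room temperature; 1.5 microM Rhodamine110 substrate, FITC fluorescence change over 15 min.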

[3] = Vero cells viability qHTS for Zika virus inhibitors (AID 1347167)
Procedure, shortened: (§1)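 Compounds were tested in concentration series on cells grown in DMEM containing 4% FBS. After 24 to 48 hours, cellular ATP was measured by luminescence with CellTiter Glo.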

[4] = HepG2 cells viability qHTS for Zika virus inhibitors (AID 1347168)
Procedure, shortened: as §1

[5] = Tertiary RLuc qRT-PCR qHTS assay for Zika virus inhibitors (AID 1347169); further: nearly all actives have a fitted effect of over 55% in size; further: potency means the concentration at half of the fitted maximal effect
Procedure, shortened: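 Vero cells (1,000 per well) plated overnight at 37 degrees C, treated with compound in DMSO, then infected with recombinant ZIKV-RLuc (Cambodian) at MOI 1-2 for 48-72 hrs. Live-cell Renilla luciferase substrate added; luminescence read after 1-1.5 hrs.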

[6] = test system: Zika virus NS2B-NS3 protease (linked); assay: 384 well plate NINDS AMC confirmatory qHTS for Zika virus inhibitors (AID 1347163);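 further: linked protease at 5 30 or 60 nM final depending on run; fluorescence of AMC released from Ac-VKTGKR-AMC peptide cleaved by the protease; top concentration of the series differs between compounds; nearly all actives have a fitted effect of over 50% in size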
Procedure, shortened: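 Linked protease 5/30/60 nM final; cpds up to 1 mM final, ~15 min preinc. Substrate Ac-VKTGKR-AMC 30 microM final. RT, dark, 25 min; FI ex 355/em 460; normalized to no-enzyme/no-inhibitor ctrls.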

[7] = test system: Zika virus NS2B-NS3 protease (linked construct); assay: 384 well plate NINDS Rhodamine confirmatory qHTS for Zika virus inhibitors (AID 1347164);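 further: fluorescence from protease cleavage of Ac-LKRR-rhodamine 110 substrate; nearly all actives have a fitted effect of over 65% in size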; further: potency means the concentration at half of the fitted maximal effect
Procedure, shortened: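 Linked protease at a final 5 nM, 30 nM or 60 nM was preincubated ~15 min with compounds, then given 10 microM Ac-LKRR-Rhodamine 110. Fluorescence (ex 485/em 538 nm) after 25 min in the dark at room temperature.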

Chain of Lysine-specific demethylase 5B (Homo sapiens) (Q9UGL1 whole entry, looked up): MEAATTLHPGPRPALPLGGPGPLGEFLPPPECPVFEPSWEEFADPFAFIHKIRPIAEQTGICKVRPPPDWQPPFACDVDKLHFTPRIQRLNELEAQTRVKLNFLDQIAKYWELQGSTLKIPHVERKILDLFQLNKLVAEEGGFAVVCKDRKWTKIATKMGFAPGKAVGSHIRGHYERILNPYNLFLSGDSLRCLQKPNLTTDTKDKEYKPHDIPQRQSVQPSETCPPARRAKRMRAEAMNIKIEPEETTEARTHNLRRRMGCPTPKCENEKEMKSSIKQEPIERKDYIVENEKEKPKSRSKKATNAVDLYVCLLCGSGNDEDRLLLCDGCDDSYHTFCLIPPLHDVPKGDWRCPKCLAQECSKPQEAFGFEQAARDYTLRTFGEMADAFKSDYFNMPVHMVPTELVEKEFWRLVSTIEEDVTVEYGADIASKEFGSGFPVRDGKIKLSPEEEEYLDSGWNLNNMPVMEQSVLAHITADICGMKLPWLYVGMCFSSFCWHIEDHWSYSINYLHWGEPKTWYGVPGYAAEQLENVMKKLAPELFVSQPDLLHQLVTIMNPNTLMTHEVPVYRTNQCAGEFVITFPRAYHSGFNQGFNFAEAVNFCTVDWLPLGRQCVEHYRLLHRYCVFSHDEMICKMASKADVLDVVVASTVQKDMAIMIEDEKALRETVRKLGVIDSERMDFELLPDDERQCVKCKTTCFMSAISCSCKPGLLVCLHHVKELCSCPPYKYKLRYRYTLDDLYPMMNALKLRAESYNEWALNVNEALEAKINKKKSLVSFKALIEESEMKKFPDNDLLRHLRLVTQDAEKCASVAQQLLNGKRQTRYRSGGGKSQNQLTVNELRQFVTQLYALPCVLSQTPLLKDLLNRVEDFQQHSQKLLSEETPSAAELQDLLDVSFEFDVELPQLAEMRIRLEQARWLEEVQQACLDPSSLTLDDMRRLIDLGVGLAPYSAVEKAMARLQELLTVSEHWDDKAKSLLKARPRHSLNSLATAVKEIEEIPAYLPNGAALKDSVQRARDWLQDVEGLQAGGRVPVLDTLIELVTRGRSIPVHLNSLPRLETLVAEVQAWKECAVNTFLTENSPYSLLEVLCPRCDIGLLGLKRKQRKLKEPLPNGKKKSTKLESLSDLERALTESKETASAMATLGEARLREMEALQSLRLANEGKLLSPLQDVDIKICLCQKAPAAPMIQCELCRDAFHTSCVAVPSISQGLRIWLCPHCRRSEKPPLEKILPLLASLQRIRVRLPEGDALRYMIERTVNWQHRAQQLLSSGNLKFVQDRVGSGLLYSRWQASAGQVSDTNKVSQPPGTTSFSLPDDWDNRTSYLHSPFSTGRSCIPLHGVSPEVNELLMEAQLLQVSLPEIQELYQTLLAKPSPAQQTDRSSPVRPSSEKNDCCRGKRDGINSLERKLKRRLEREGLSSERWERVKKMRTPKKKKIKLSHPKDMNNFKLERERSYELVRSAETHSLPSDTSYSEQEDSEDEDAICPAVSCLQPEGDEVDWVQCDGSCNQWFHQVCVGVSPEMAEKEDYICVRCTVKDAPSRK

Q: Which outcome [1] does the source give for COc1cc2c(cc1O)CC[C@@H]1[C@@H]2CC[C@]2(C)[C@@H](O)CC[C@@H]12 here?
A: inactive

Q: With CNCCC=C1c2ccccc2CCc2ccccc21 as the compound, how does the outcome [1] read?
A: inactive

Q: With Nc1nc2ncc(CNc3ccc(C(=O)N[C@@H](CCC(=O)O)C(=O)O)cc3)nc2c(=O)[nH]1 as the compound, how does the Potency [2] read?
A: 55.3 µM (active)

Q: And the Potency [3]?
A: inactive

Q: What about the Potency [4] of the same compound?
A: inactive

Q: What about the Potency [5] of the same compound?
A: inactive

Q: With C[C@]12CC[C@@H]3c4ccc(O)cc4CC[C@H]3[C@@H]1CC[C@@H]2O as the compound, how does the outcome [1] read?
A: inactive

Q: With N[C@@H](Cc1cnc[nH]1)C(=O)O as the compound, how does the outcome [1] read?
A: inactive

Q: For COc1c(C)c2c(c(O)c1C/C=C(\C)CCC(=O)O)C(=O)OC2, which outcome [6] is on record?
A: inactive

Q: What about the Potency [7] of the same compound?
A: inactive

Q: What about the Potency [3] of the same compound?
A: inactive

Q: What about the Potency [4] of the same compound?
A: inactive

Q: What about the Potency [5] of the same compound?
A: 0.739 µM (active)

Q: With COC(=O)[C@H]1[C@H]2C[C@H]3c4[nH]c5ccccc5c4CCN3C[C@H]2CC[C@@H]1O as the compound, how does the outcome [1] read?
A: inactive

Q: What does the source list for O=C(Nc1ccc(Oc2ccc(Cl)cc2)c(Cl)c1)c1cc(I)cc(I)c1O?
A: Potency [2]: 20 µM (active) and 3.93 µM (active); Potency [7]: 20 µM (active); Potency [4]: inactive; Potency [5]: 26.2 µM (active)

— PubChem BioAssay (NCATS)
